# PubChem BioAssay (NCI)
# This is part of a sample that, as a whole, favours compounds with a hit. Of some 79,000 tested, about 15% had one in any assay. A number with no mark means an inactive call. Active and inactive are the calls of the source. No stated cut-off is given here; in the data, active means growth inhibition above about 70%; inactive means the rest.
# What was measured:
# [1] = NCI Yeast Anticancer Drug Screen. Data for the wt1 strain (AID 149);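 further: 0% = growth of vehicle-treated wt1 cultures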; details: S. cerevisiae wt1 strain (SPY 50644) growth inhibition, hits give high values
# Summary of the method: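 Growth inhibition read against vehicle controls after compound exposure of the wt1 yeast strain.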
# [2] = NCI Yeast Anticancer Drug Screen. Data for the rad50EPP+ strain (AID 151);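 further: 0% = growth of vehicle-treated control cultures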; details: S. cerevisiae rad50 mutant strain, hits give high values
# Summary of the method: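 Exposing the rad50EPP+ strain to each compound, growth was compared with vehicle-only cultures to give inhibition.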
# [3] = NCI Yeast Anticancer Drug Screen. Data for the mgt1 strain (AID 153); details: S. cerevisiae mgt1 mutant growth inhibition, hits give high values
# Summary of the method: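 Genetically defined yeast (mgt1) treated with compound; inhibition of growth expressed against vehicle-treated controls.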
# [4] = NCI Yeast Anticancer Drug Screen. Data for the rad50 strain (AID 155);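 further: 0% = growth of vehicle-only cultures of the same strain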; details: S. cerevisiae rad50 strain growth inhibition, hits give high values
# Summary of the method: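 Readout: growth inhibition relative to vehicle-treated cultures. Compound exposure was carried out in a genetically defined yeast strain deficient in DNA damage repair.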
# [5] = NCI Yeast Anticancer Drug Screen. Data for the mec2-1 strain (AID 157); details: S. cerevisiae mec2-1 strain, hits give high values
# Summary of the method: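 Readout is yeast growth inhibition, normalised to vehicle-treated controls, in the mec2-1 strain exposed to compound.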
# [6] = NCI Yeast Anticancer Drug Screen. Data for the rad14 strain (AID 159);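 further: 0% = growth of vehicle-treated control cultures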; details: S. cerevisiae rad14 strain growth inhibition, hits give high values
# Summary of the method: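 Growth inhibition vs vehicle controls; genetically altered yeast strain (DNA damage repair defect) treated with test compounds.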
# [7] = NCI Yeast Anticancer Drug Screen. Data for the sgs1 mgt1 strain (AID 161);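 further: 0% = growth of cultures given vehicle only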; details: S. cerevisiae sgs1 mgt1 strain, hits give high values
# Summary of the method: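 This yeast growth screen uses a strain with defined DNA-repair lesions; compound-treated growth is compared with vehicle-treated growth.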
# [8] = NCI Yeast Anticancer Drug Screen. Data for the CLN2oe strain (AID 163);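 further: 0% = growth of vehicle-only control cultures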; details: S. cerevisiae CLN2oe strain, hits give high values
# Summary of the method: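 Values reflect how much compound exposure reduced yeast growth, referenced to vehicle-exposed cells. Assay organism is a strain with a defined genetic change affecting cell-cycle control.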
# [9] = NCI Yeast Anticancer Drug Screen. Data for the cln2 rad14 strain (AID 165);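 further: 0% = growth equal to vehicle treated cultures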; details: S. cerevisiae cln2 rad14 strain, hits give high values
# Summary of the method: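 Relative to vehicle controls, growth inhibition of compound-treated cln2 rad14 yeast was recorded.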
# [10] = NCI Yeast Anticancer Drug Screen. Data for the bub3 strain (AID 167); details: S. cerevisiae bub3 mutant strain, hits give high values
# Summary of the method: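 Readout: yeast growth inhibition, expressed relative to vehicle-only wells. The test organism is a mutant strain from a panel with lesions in DNA repair or checkpoint genes.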
# [11] = NCI Yeast Anticancer Drug Screen. Data for the wt2 strain (AID 169);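 further: 0% = growth of vehicle-treated yeast cultures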; details: S. cerevisiae wt2 strain growth inhibition, hits give high values
# Summary of the method: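 Values express reduction in yeast growth under compound treatment, referenced to vehicle-treated cells.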
# [12] = NCI Yeast Anticancer Drug Screen. Data for the mlh1 strain (AID 171);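 further: 0% = growth of vehicle-treated control cultures of the same strain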; details: S. cerevisiae mlh1 strain growth inhibition, hits give high values
# Summary of the method: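 Steps: expose the defined-mutant yeast strain to compound; expose a parallel culture to vehicle; measure growth; express compound effect as inhibition relative to the vehicle culture.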
# [13] = NCI Yeast Anticancer Drug Screen. Data for the sgs1 strain (AID 173);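 further: 0% = growth of vehicle-only control cultures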; details: S. cerevisiae sgs1 mutant, hits give high values
# Summary of the method: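 Treat defined-mutant yeast with compound; measure growth; calculate inhibition relative to vehicle-treated cells.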
# [14] = NCI Yeast Anticancer Drug Screen. Data for the mlh1 rad18 strain (AID 175); details: S. cerevisiae mlh1 rad18 strain growth inhibition, hits give high values
# Summary of the method: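 Test agents were incubated with a yeast strain of defined genotype (DNA damage repair defect). Inhibition of growth was derived by comparison with vehicle-exposed cultures.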
# [15] = NCI Yeast Anticancer Drug Screen. Data for the rad18 strain (AID 177); details: S. cerevisiae rad18 mutant growth inhibition, hits give high values
# Summary of the method: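 A genetically defined yeast mutant impaired in DNA damage repair was treated with test compounds, then its growth was measured against cultures receiving vehicle alone.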
# [16] = at 5.0 µM (retest, dose inferred, filed as 0.5)
# [17] = at 50.0 µM (retest, dose inferred, filed as 5.0)
compound,measurement,setting,value
CCC1(OC(=O)CN2CCN(CCO)CC2)C(=O)OCc2c1cc1n(c2=O)Cc2cc3ccccc3nc2-1 (stereo not drawn),growth inhibition,[1]; at 1.2 µM,9%
same,growth inhibition,[1]; at 3.7 µM,15%
same,growth inhibition,[1]; at 11.0 µM,24%
same,growth inhibition,[1]; at 33.0 µM,13%
same,growth inhibition,[1]; at 100.0 µM,7%
same,growth inhibition,[2]; at 1.2 µM,16%
same,growth inhibition,[2]; at 3.7 µM,17%
same,growth inhibition,[2]; at 11.0 µM,42%
same,growth inhibition,[2]; at 33.0 µM,60%
same,growth inhibition,[2]; at 100.0 µM,82% (active)
same,growth inhibition,[3]; at 1.2 µM,-18%
same,growth inhibition,[3]; at 3.7 µM,-20%
same,growth inhibition,[3]; at 11.0 µM,-19%
same,growth inhibition,[3]; at 33.0 µM,-23%
same,growth inhibition,[3]; at 100.0 µM,-45%
same,growth inhibition,[4]; at 1.2 µM,18%
same,growth inhibition,[4]; at 3.7 µM,57%
same,growth inhibition,[4]; [16],4%
same,growth inhibition,[4]; at 11.0 µM,74% (active)
same,growth inhibition,[4]; at 33.0 µM,88% (active)
same,growth inhibition,[4]; [17],83% (active)
same,growth inhibition,[4]; at 50.0 µM,17.9%
same,growth inhibition,[4]; at 100.0 µM,92% (active)
same,growth inhibition,[5]; at 1.2 µM,-23%
same,growth inhibition,[5]; at 3.7 µM,-19%
same,growth inhibition,[5]; [16],4%
same,growth inhibition,[5]; at 11.0 µM,-12%
same,growth inhibition,[5]; at 33.0 µM,-21%
same,growth inhibition,[5]; [17],-2%
same,growth inhibition,[5]; at 50.0 µM,20.1%
same,growth inhibition,[5]; at 100.0 µM,29%
same,growth inhibition,[6]; at 1.2 µM,-13%
same,growth inhibition,[6]; at 3.7 µM,-4%
same,growth inhibition,[6]; at 11.0 µM,-25%
same,growth inhibition,[6]; at 33.0 µM,-14%
same,growth inhibition,[6]; at 100.0 µM,-20%
same,growth inhibition,[7]; [16],-8%
same,growth inhibition,[7]; [17],-10%
same,growth inhibition,[7]; at 50.0 µM,3.05%
same,growth inhibition,[8]; at 1.2 µM,3%
same,growth inhibition,[8]; at 3.7 µM,5%
same,growth inhibition,[8]; at 11.0 µM,2%
same,growth inhibition,[8]; at 33.0 µM,-23%
same,growth inhibition,[8]; at 100.0 µM,-3%
same,growth inhibition,[9]; [16],20%
same,growth inhibition,[9]; [17],17%
same,growth inhibition,[9]; at 50.0 µM,8.9%
same,growth inhibition,[10]; at 1.2 µM,-4%
same,growth inhibition,[10]; at 3.7 µM,1%
same,growth inhibition,[10]; [16],0%
same,growth inhibition,[10]; at 11.0 µM,-10%
same,growth inhibition,[10]; at 33.0 µM,-14%
same,growth inhibition,[10]; [17],3%
same,growth inhibition,[10]; at 50.0 µM,-21.4%
same,growth inhibition,[10]; at 100.0 µM,-30%
same,growth inhibition,[11]; at 1.2 µM,11%
same,growth inhibition,[11]; at 3.7 µM,9%
same,growth inhibition,[11]; at 11.0 µM,14%
same,growth inhibition,[11]; at 33.0 µM,5%
same,growth inhibition,[11]; at 100.0 µM,-4%
same,growth inhibition,[12]; at 1.2 µM,1%
same,growth inhibition,[12]; at 3.7 µM,-5%
same,growth inhibition,[12]; at 11.0 µM,-12%
same,growth inhibition,[12]; at 33.0 µM,-20%
same,growth inhibition,[12]; at 100.0 µM,-13%
same,growth inhibition,[13]; at 1.2 µM,30%
same,growth inhibition,[13]; at 3.7 µM,21%
same,growth inhibition,[13]; at 11.0 µM,26%
same,growth inhibition,[13]; at 33.0 µM,21%
same,growth inhibition,[13]; at 100.0 µM,24%
same,growth inhibition,[14]; [16],-8%
same,growth inhibition,[14]; [17],-1%
same,growth inhibition,[14]; at 50.0 µM,78.3% (active)
same,growth inhibition,[15]; at 1.2 µM,9%
same,growth inhibition,[15]; at 3.7 µM,19%
same,growth inhibition,[15]; at 11.0 µM,6%
same,growth inhibition,[15]; at 33.0 µM,6%
same,growth inhibition,[15]; at 100.0 µM,1%
